A structure can be active in one record and inactive in another. Activity calls are given as the source filed them. How the source made its calls: active means hit-call score of the fitted dose curve at least 0.9, where 1 is the maximum; inactive means score below 0.9.
Biological target: Transcription factor Sp1 (Homo sapiens) (UniProt P08047)
Assay: ATG_Sp1_CIS: Attagene CIS-FACTORIAL HepG2 Assay for human Specificity Protein 1 (Sp1) (AID 2282961)
Conditions: HepG2 Sp1 cis-reporter transcription, actives raise or lower the signal
Procedure: ATG_CIS is a cell-based, multiplexed-readout assay that uses HepG2, a human liver cell line, with measurements taken at 24 hours after chemical dosing in a 24-well plate.ATG_Sp1_CIS is one of 52 assay component(s) measured or calculated from the ATG_CIS assay. It is designed to make measurements of mRNA induction, a form of inducible reporter, as detected with fluorescence intensity signals by Reverse transcription polymerase chain reaction (RT-PCR) and Capillary electrophoresis technology.Data from the assay component ATG_Sp1_CIS was analyzed into 1 assay endpoint. This assay endpoint, ATG_Sp1_CIS, was analyzed with bidirectional fitting relative to DMSO as the negative control and baseline of activity. Using a type of inducible reporter, measures of mRNA for gain or loss-of-signal activity can be used to understand the reporter gene at the transcription factor-level as they relate to the gene SP1. Furthermore, this assay endpoint can be referred to as a primary readout, because this assay has produced multiple assay endpoints where this one serves a reporter gene function. To generalize the intended target to other relatable targets, this assay endpoint is annotated to the dna binding intended target family, where the subfamily is zinc finger.
Human liver HepG2 cells are transiently transfected with multiple reporter transcription units (MRTUs) in 6-well plates using FuGene 6 reagent (Roche; 3 ml FuGene/1 mg DNA). The MRTU constructs are regulated by a cis-regulating element (promoter). […] A major difference between the CIS and TRANS system is that in CIS activities of endogenous TFs are measured, whereas the TRANS assay evaluates changes in activities of exogenous, chimeric NR-Gal4 proteins. […] At the end of 24 hour incubation, total RNA was isolated using TriZol reagent (Invitrogen). The isolated RNA is then reverse-transcribed using oligo(dT) primer and Mo-MLV reverse transcriptase (Invitrogen) with DNAse I (Ambion) treatment for 30 min. The one-tenth of the produced cDNA was amplified by PCR using Taq DNA polymerase (Invitrogen) and two reporter sequence-specific primers. The PCR products were fluorescently labeled by primer extension with 6-arboxyfluorescein (6-FAM) 5'-labeled reporter sequence-specific primer (2 min at 95 C, 20 s at 68 C and 10 min at 72 C) and these products were digested with 5U of HpaI (New England Biolabs) for 2h at 37 C. The fragments were purified using Qiaquick PCR columns (Qiagen), analyzed on an ABI 3130xL genetic analyzer (Applied Biosystems) with peak positions identified by using a set of X-rhodamine (ROX)-labeled MapMarker1000 molecular weight standards (BioVentures). The raw capillary electrophoresis data was processed using Attagraph software (Attagene).

Chain of Transcription factor Sp1 (Homo sapiens) (P08047 whole entry, looked up): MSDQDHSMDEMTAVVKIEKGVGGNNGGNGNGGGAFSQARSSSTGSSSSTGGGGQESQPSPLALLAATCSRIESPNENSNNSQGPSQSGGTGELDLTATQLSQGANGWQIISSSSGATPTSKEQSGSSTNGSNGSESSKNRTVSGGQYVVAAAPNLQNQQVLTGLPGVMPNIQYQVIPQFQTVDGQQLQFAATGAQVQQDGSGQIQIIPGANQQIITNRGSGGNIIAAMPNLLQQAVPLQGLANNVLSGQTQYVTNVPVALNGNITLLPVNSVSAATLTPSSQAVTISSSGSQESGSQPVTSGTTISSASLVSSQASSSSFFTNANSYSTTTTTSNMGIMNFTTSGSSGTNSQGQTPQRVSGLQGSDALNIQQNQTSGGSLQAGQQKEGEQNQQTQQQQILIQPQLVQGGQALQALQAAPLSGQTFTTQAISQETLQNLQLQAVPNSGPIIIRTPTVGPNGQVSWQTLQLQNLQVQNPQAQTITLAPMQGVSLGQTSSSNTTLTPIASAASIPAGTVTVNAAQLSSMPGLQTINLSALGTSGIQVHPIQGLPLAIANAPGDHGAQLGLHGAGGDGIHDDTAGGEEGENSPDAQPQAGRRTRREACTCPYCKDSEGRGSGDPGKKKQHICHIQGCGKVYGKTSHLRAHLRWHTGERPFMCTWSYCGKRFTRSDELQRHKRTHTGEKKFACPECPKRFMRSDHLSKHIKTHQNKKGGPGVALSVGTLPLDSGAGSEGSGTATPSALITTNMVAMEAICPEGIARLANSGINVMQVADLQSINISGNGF

Structure (SMILES) | outcome | AC50
N=C(N)c1ccc(OCCCCCOc2ccc(C(=N)N)cc2)cc1 | inactive | –
CC(C)C=O | inactive | –
O=C(CCCN1CCC(O)(c2ccc(Cl)cc2)CC1)c1ccc(F)cc1 | – | 33.4 µM (active)
COC(O)c1ccccc1 (stereo not given) | inactive | –
CC=O | inactive | –
CNNCc1ccc(C(=O)NC(C)C)cc1 | inactive | –
COc1ccccc1NC(=O)c1cc2ccccc2cc1O | – | 27.7 µM (active)
Oc1cccc2c(O)cccc12 | inactive | –
CCCCCCCCCCCC[N+](C)(C)Cc1ccccc1 | inactive | 6.43 µM (active)
CCCCCCCCCCCC(=O)O | inactive | 36.7 µM (active)
O=P(O)(O)CCC(F)(F)C(F)(F)C(F)(F)C(F)(F)C(F)(F)C(F)(F)F | inactive | –
FC(F)(F)C1(F)C(F)(F)C(F)(F)C(F)(F)C1(F)F | inactive | –
Nc1cc(Cl)c(-c2cc(Cl)c(N)cc2Cl)cc1Cl | – | 15.9 µM (active)
C=CC(C)(CCC=C(C)C)OC(C)=O (stereo not given) | inactive | –
COc1cc(OC)nc(NC(=O)NS(=O)(=O)Nc2ccccc2C(=O)N(C)C)n1 | inactive | –
NC(C(F)(F)F)C(F)(F)F | inactive | –
FC(OC(F)(F)C(F)(F)C(F)(F)F)C(F)(F)F (stereo not given) | inactive | –
CCCC=O | inactive | –
NNC(=O)CCCCC(=O)NN | inactive | –

Structure (SMILES) | outcome | AC50
Oc1cc2ccccc2cc1O | inactive | –
Cc1cccc2c1ccc1ccccc12 | inactive | –
O=S(=O)(O)c1ccccc1 | inactive | –
CCCCC(CC)C(=O)O (stereo not given) | inactive | –
CCC(=O)C=Cc1ccc(OC)cc1 | inactive | –
CCCCCCCCC(C)=O | inactive | –
O=C1OC2(c3ccccc31)c1cc(I)c(O)c(I)c1Oc1c2cc(I)c(O)c1I | inactive | –
CC1=NN(c2ccccc2)C(=O)C1 | inactive | –
OCCN1CN(CCO)CN(CCO)C1 | – | 144 µM (active)
O=CC(F)(F)C(F)(F)C(F)(F)F | inactive | –
Cc1ccc2ccc3ccc(C)cc3c2c1 | inactive | –
Brc1cc(Br)c(Oc2c(Br)cc(Br)c(Br)c2Br)cc1Br | inactive | –
O=S(=O)(O)c1ccc2cc(O)ccc2c1 | inactive | –
O=S(=O)(c1ccc(OCc2ccccc2)cc1)c1ccccc1O | – | 30.6 µM (active)
FC(F)(F)C(F)(F)C(F)(F)C(F)(F)I | inactive | –
O=C(OC(=O)C(F)(F)C(F)(F)F)C(F)(F)C(F)(F)F | inactive | –
CC1CCC(CO)CC1 (stereo not given) | inactive | –
Cc1ccc(C)c(S(=O)(=O)O)c1 | inactive | –
CC(C)c1c(C(=O)Nc2ccccc2)c(-c2ccccc2)c(-c2ccc(F)cc2)n1CC[C@@H](O)C[C@@H](O)CC(=O)O | inactive | –
